Screening data from PubChem BioAssay.
This is one part of a sample in which hits are shown more often than they occur.
LmPK inhibitor: blocks Leishmania mexicana pyruvate kinase activity. purified LmPK, Kinase-Glo ATP luminescence, 1 h. AID 1721. Q27686. Potency, µM (titrated, usually from 57.5 µM), for inactives: top-dose activity change, negative = inhibition, hits mostly inhibitors. 0.37% of 290,000 active; further: potency means the concentration at half of the fitted maximal effect; on the % scale 0 is the no-effect control and ±100 the full control effect
Target sequence (Q27686 whole entry, looked up): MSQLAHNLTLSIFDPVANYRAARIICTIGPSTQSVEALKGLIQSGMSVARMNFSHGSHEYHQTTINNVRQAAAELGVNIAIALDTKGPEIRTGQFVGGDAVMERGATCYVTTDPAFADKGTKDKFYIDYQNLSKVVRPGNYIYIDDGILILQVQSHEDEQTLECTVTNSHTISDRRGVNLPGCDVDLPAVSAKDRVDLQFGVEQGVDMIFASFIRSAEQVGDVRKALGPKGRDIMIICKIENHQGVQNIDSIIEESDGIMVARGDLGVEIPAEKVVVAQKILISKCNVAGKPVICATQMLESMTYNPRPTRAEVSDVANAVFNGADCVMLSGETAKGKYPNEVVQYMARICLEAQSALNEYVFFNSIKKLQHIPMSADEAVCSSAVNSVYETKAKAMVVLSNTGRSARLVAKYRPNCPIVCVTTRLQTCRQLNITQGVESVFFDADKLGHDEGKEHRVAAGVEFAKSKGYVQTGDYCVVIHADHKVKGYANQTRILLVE
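In 50 mM imidazole pH 7.2 with 7 mM MgCl2, LmPK (0.1 nM) turned over PEP (0.5 mM) and ADP (0.1 mM) for 1 h at room temperature. Luciferase read-out of ATP.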
Tb PYK inh: blocks Trypanosoma brucei pyruvate kinase. Q57TT1. TbPYK enzyme, Kinase-Glo Plus ATP luminescence, 45 min. Potency, µM (series often up to 76.8 µM), for inactives: top-dose activity, negative = inhibition, hits mostly inhibitors. 0.12% of 410,000 active. AID 624173; further: potency means the concentration at half of the fitted maximal effect; on the % scale 0 is the no-effect control and ±100 the full control effect; nearly all actives have a fitted effect of over 50% in size
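In this concentration-response screen, enzyme-free wells defined baseline while DMSO plates tracked drift. Each reaction combined TbPYK, substrate, compound and 130 uM ADP for 45 min at room temperature. Kinase-Glo Plus luminescence gave the signal.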
CHX counter: counter-screen for Shiga toxin inhibitors: cycloheximide protein synthesis inhibition; 12% of 300,000 active; max response, %; cell reporter, cycloheximide protein synthesis inhibition counterscreen; AID 2314; in the data active means max response mostly above about 13%, no sharp cut-off; inactive means mostly below about 14%; further: read at 38.3 µM for the half of the compounds with a filed dose; 0% is about no effect
Giardia FBPA inh: inhibitors of Giardia lamblia fructose-1,6-bisphosphate aldolase. AID 2451. 0.71% of 290,000 active. purified Giardia FBPA. Potency, µM (titrated, usually from 59.6 µM), without a hit: top-dose activity, negative = inhibition, hits mostly inhibitors. A8B2U2; further: potency means the concentration at half of the fitted maximal effect; on the % scale 0 is the no-effect control and ±100 the full control effect; nearly all actives have a fitted effect of over 55% in size
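Giardia FBPA (40 nM reagent) was preincubated 10 min at RT with compound (up to 57.5 uM final), then substrate plus GAPDH/TPI/NAD/arsenate coupling system with diaphorase/resazurin was added; resorufin fluorescence (525/598 nm) was read after 20 min.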
Shiga inhibitor: inhibitors of Shiga toxin in Vero cells; Vero cells, Shiga toxin protein synthesis inhibition reporter; inhibition, % at 38.7 µM; 9.2% of 290,000 active; AID 2315; in the data active means inhibition mostly above about 28%, no sharp cut-off; inactive means mostly below about 43%; further: 0% is about no effect
RE007 growth inh: less growth of the S. pombe RE007 Vpr strain. AID 651644. 0.21% of 360,000 active. S. pombe RE007 Vpr strain, BacTiter-Glo ATP luminescence, 24 h. Potency, µM (highest dose often 92.2 µM), for the others: top-dose activity change, negative = less growth, actives largely listed as inhibitors; active means well fitted falling curve with a large enough effect; inconclusive means small, poorly fitted or top-dose-only effect; inactive means no such curve, though single readings can be large or run the other way; further: potency means the concentration at half of the fitted maximal effect; on the % scale 0 is the no-effect control and ±100 the full control effect; nearly all actives have a fitted effect of over 50% in size
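Fission yeast RE007 carrying one integrated HIV-1 vpr copy, seeded at OD 0.01 in PMG+AL medium with 23 nL pinned compound. Grown 24 h at 30 degrees; viability read by BacTiter-Glo luminescence after 5 min.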
* marks the source's active call; other numbers are inactive results; [ ] = another dose, or the depositor's remark. Unless noted, the call rests on the fitted dose curve; in most records, active means well fitted curve in the direction sought with a large enough effect; inconclusive means small, poorly fitted or top-dose-only effect, or another doubt; inactive means no such curve, though single readings can be large; an effect the other way counts as inactive or inconclusive.

Screening Cc1cccc(OCC(=O)NCc2ccc3c(c2)CCN3C(=O)c2ccccc2)c1 returned Tb PYK inh -1%.
For O=CN1CCN(C(C(=O)NC2CCCCC2)c2cc3c(cc2[N+](=O)[O-])OCO3)CC1 (centres undefined) the results were LmPK inhibitor 3%, Tb PYK inh 2%, CHX counter 13, Giardia FBPA inh -23%, Shiga inhibitor -7 and RE007 growth inh 3%.
Screening C/C(=N\NC(=O)c1ccccc1O)c1cccs1 returned LmPK inhibitor 14µM*, Tb PYK inh -26%, CHX counter 32*, Giardia FBPA inh -17%, Shiga inhibitor 56* and RE007 growth inh -25%.
Cc1ccccc1CNC(=O)c1csc([C@H]2C[C@H](O)[C@@H](CO)O2)n1 was read as Tb PYK inh -15% and RE007 growth inh 9%[18.4 µM].
Cc1ccccc1NC(=O)COC(=O)c1cc[n+]([O-])cc1 was read as Tb PYK inh -2% and RE007 growth inh 2%.
`CCOc1ccc(-c2nnc(-c3ccccc3)o2)cc1` gave LmPK inhibitor inconclusive, Tb PYK inh -16%, CHX counter 29*, Giardia FBPA inh 0%, Shiga inhibitor 77* and RE007 growth inh inconclusive.
`COc1cc(SC)ccc1C(=O)Nc1ccc(OCC(=O)N2CCOCC2)cc1` gave LmPK inhibitor 1%, Tb PYK inh 7%, CHX counter 17*, Giardia FBPA inh -1%, Shiga inhibitor 61* and RE007 growth inh 3%.
Screening COc1ccc(/C=C/C=N/NC(=O)COc2ccc(OC)cc2)cc1 returned LmPK inhibitor 2%, Tb PYK inh 2%, CHX counter 17, Giardia FBPA inh 1%, Shiga inhibitor 43* and RE007 growth inh 25%.
Cc1cc(Cl)c2oc(C(=O)N(CCO)Cc3ccccc3)c(C)c2c1 was read as LmPK inhibitor 0%, Tb PYK inh 1%, CHX counter 21*, Giardia FBPA inh -14%, Shiga inhibitor 64* and RE007 growth inh 6%.
Cc1c(CCC(=O)NCCc2ccccc2F)c(=O)oc2cc(O)ccc12 was read as Tb PYK inh -5%.
Screening COc1ccc(N/C(C)=C/C(=O)c2ccccc2)cc1 returned LmPK inhibitor -6%, Tb PYK inh -9%, CHX counter 64*, Giardia FBPA inh -5%, Shiga inhibitor 164* and RE007 growth inh -11%.
`N#Cc1c(-c2ccc3c(c2)OCO3)csc1N` gave LmPK inhibitor -2%, Tb PYK inh 5%, CHX counter 28*, Giardia FBPA inh -27%, Shiga inhibitor 83* and RE007 growth inh inconclusive.
For COc1cccc([C@@H]2Oc3ccc(OC)cc3C(=O)[C@H]2OC(=O)Nc2ccc(OC(F)F)cc2)c1 the results were Giardia FBPA inh -2%.
Cn1c(=O)c2cc(S(=O)(=O)Nc3ccc4c(c3)OCO4)ccc2n(C)c1=O was read as LmPK inhibitor 6%, Tb PYK inh 0%, CHX counter -2, Giardia FBPA inh 1%, Shiga inhibitor 8 and RE007 growth inh 1%.
Screening Cc1[nH]c2ccccc2c1SCC(=O)N1CCCc2ccccc21 returned LmPK inhibitor -7%, Tb PYK inh 3%, CHX counter -4, Giardia FBPA inh -2%, Shiga inhibitor -7 and RE007 growth inh 11%.
`Cc1cc(Br)ccc1NC(=O)C1(S(=O)(=O)c2ccc(Cl)cc2)CC1` gave Tb PYK inh -4%.
For COc1ccc(NN=Nc2ccc([N+](=O)[O-])cc2)cc1 the results were LmPK inhibitor 3%, Tb PYK inh -9%, CHX counter 32*, Giardia FBPA inh -7%, Shiga inhibitor 27 and RE007 growth inh 0%.
CC(=O)c1cc(C#N)c(SCc2ccccn2)nc1C was read as LmPK inhibitor 1%, Tb PYK inh 3%, CHX counter 47*, Giardia FBPA inh -1%, Shiga inhibitor 68* and RE007 growth inh 0%.
`N#CC1=C(N)Oc2c(c(=O)oc3ccccc23)C1c1cccnc1` (centres undefined) gave LmPK inhibitor -1%, Tb PYK inh -4%, CHX counter 8, Giardia FBPA inh 0%, Shiga inhibitor -12 and RE007 growth inh 5%.
O=C(O)COc1nn(Cc2ccccc2)c2ccccc12 was read as Tb PYK inh 0%.
`O=C(NN/C(=N/S(=O)(=O)c1ccc(Cl)cc1)c1ccccc1)c1ccc(O)cc1` gave LmPK inhibitor -24%, Tb PYK inh 5%, CHX counter 67*, Giardia FBPA inh 3%, Shiga inhibitor 56* and RE007 growth inh -9%.
`S=C(NCc1ccco1)Nc1ccccc1Cl` gave LmPK inhibitor -5%, Tb PYK inh -11%, CHX counter 20*, Giardia FBPA inh -1%, Shiga inhibitor 33 and RE007 growth inh -7%.
`COc1ccc(-c2nc3ccccc3n2Cc2ccccc2)cc1` gave LmPK inhibitor 9%, Tb PYK inh 1%, CHX counter 25*, Giardia FBPA inh -6%, Shiga inhibitor 14 and RE007 growth inh 2%.
For Cc1ccc(NC(=O)C2CCN(S(=O)(=O)c3cc([N+](=O)[O-])ccc3Cl)CC2)nc1 the results were Tb PYK inh 5% and RE007 growth inh -11%.
Screening C[C@H](NC(=O)[C@@H]1Cc2ccccc2CN1)C(=O)Nc1ccc2c(c1)OCCO2 returned LmPK inhibitor 7%, Tb PYK inh 2%, CHX counter 36*, Shiga inhibitor 51* and RE007 growth inh 10%.
O=c1cnc2cnc(N3CCNCC3)nc2n1C1CC1 was read as Giardia FBPA inh -1%.
Screening Nc1c(-c2ccc(Cl)cc2)cnn1-c1cccc([N+](=O)[O-])c1 returned LmPK inhibitor 2%, Tb PYK inh 4%, CHX counter 19*, Giardia FBPA inh -8%, Shiga inhibitor 87* and RE007 growth inh 0%.
Screening O/N=C/c1ccc(OCc2ccccc2)c(Br)c1 returned LmPK inhibitor -2%, Tb PYK inh 1%, CHX counter 40*, Giardia FBPA inh 1%, Shiga inhibitor 66* and RE007 growth inh inconclusive.
Screening CC(=O)c1ccc(OCc2cc(C(=O)NCCc3ccc(Cl)cc3)no2)cc1 returned LmPK inhibitor 8%, Tb PYK inh 6%, CHX counter 19*, Giardia FBPA inh 8%, Shiga inhibitor 48* and RE007 growth inh 11%.
Screening CCc1cccc(C)c1NC(=O)C(CC)n1ncn2c(cc3cc(C)ccc32)c1=O (centres undefined) returned Tb PYK inh 1%.
Cc1ccc(NS(=O)(=O)c2cnc(N)nc2)c(C)c1 was read as Tb PYK inh -5%.
